Laboratory results from PubChem BioAssay (NCATS).
Records with an inconclusive call do not appear. Values without a mark were called inactive. Activity calls are given as the source filed them. The call rests on the fitted dose curve; in most records, active means well fitted inhibition curve with a large enough effect in the repeat runs; inconclusive means weak or mixed curves; inactive means flat fitted curve, though single readings scatter.

These compounds were tested against Cytochrome P450 2D6 (Homo sapiens) (UniProt P10635) (assay: Cytochrome P450 family 2 subfamily D member 6 (CYP2D6) small molecule antagonists: luciferase biochemical (cell-free) qHTS assay (AID 1645840; further: nearly all actives have a fitted effect of over 55% in size)). Conditions: P450-Glo CYP2D6 enzyme, luciferin luminescence, 1 h; series mostly up to 57.4 µM; activity change, negative = inhibition: at the top concentration.
In short: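 P450-Glo CYP2D6 system: proluciferin substrate converted by enzyme to luciferin, read by luminescence proportional to activity. Enzyme-substrate mix with compound 10 min at room temperature, then NADPH regeneration 1 h before detection reagent.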
On the % scale 0 is the no-effect control and ±100 the full control effect; potency means the concentration at half of the fitted maximal effect.

Cytochrome P450 2D6 (Homo sapiens), sequence (P10635 whole entry, looked up): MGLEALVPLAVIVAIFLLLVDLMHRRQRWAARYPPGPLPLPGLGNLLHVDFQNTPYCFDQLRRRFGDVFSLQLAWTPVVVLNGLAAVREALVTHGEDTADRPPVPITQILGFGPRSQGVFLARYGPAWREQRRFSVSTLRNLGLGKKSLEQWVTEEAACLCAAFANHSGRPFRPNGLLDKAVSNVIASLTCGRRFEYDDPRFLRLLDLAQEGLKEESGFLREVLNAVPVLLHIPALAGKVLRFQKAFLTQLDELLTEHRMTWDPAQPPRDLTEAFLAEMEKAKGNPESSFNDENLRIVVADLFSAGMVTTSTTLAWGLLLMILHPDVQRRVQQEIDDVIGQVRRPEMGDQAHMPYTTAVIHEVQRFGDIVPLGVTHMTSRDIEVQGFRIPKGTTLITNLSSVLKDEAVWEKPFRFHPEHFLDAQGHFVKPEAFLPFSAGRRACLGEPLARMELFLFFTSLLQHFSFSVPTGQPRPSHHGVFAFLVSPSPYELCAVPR

Compound | Potency | activity change, negative = inhibition [%]
O=C(Nc1ccc2c(c1)CCN(Cc1ncn[nH]1)C2)c1ccccc1-c1ccc(C(F)(F)F)cc1 | 0.12 µM (active) | –
COC(=O)C1=C(C)NC(C)=C(C(=O)OC)C1c1cccc(NC(=O)NCCCN2CCC(c3cccc(OC)c3)CC2)c1 | 4.25 µM (active) | –
O=Cc1ccc(O)c(O)c1O | – | -10.8
Fc1ccc2[nH]c(CN3CCN(c4ccccn4)CC3)cc2c1 | 5.35 µM (active) | –
CCCCN(CC)c1nc(C)nc2c1c(C)cn2-c1c(C)cc(C)cc1C | – | -1.98
CC1(C)S[C@@H]2[C@H](NC(=O)[C@H](N)c3ccccc3)C(=O)N2[C@H]1C(=O)O | – | -7.17
CN(CCCOc1ccc(Cc2ccccc2)cc1)CCC(=O)O | – | 7.21
CS(=O)(=O)c1ccc(-n2nc(C(F)(F)F)cc2-c2ccc(F)cc2)cc1 | 9.52 µM (active) | –
